# Source: PubChem BioAssay
# MEP2-GFP yeast – yeast TOR pathway MEP2-GFP modulation | S. cerevisiae MEP2-GFP strain, flow cytometry GFP, 3 h; 100% = DMSO control level | GFP response vs DMSO, % at 10 µM | 330,000 tested, 0.51% active | AID 2016;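 active = GFP response versus DMSO above a set limit, roughly screen mean plus 3 SD, cut at about 180% in these data; inconclusive = fewer than 70 cells counted for a yeast strain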;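 note: median GFP fluorescence of the barcode-gated MEP2-GFP cells per well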
# CIT2 TOR yeast – yeast TOR pathway CIT2-GFP modulation | GFP response vs DMSO, % at 10 µM | S. cerevisiae CIT2-GFP strain, flow cytometry, 3 h; 100 means same as DMSO wells | 320,000 tested, 0.065% active;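 active = GFP response relative to DMSO above a set limit, near the screen mean plus 3 SD, cut at about 150% in these data; inconclusive = Fewer than 70 cells measured for a yeast strain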;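 note: ratio of well median GFP fluorescence to mean of DMSO wells on the plate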
# VLA-4 inh – inhibition in a human VLA-4 binding assay. P13612. VLA-4 expressing cells, ligand binding flow cytometry. inhibition, % (about 7 µM as worked out from the volumes in the protocol). 330,000 tested, 0.2% active; in the data active = inhibition above about 50%
# Target sequence (P13612 whole entry, looked up): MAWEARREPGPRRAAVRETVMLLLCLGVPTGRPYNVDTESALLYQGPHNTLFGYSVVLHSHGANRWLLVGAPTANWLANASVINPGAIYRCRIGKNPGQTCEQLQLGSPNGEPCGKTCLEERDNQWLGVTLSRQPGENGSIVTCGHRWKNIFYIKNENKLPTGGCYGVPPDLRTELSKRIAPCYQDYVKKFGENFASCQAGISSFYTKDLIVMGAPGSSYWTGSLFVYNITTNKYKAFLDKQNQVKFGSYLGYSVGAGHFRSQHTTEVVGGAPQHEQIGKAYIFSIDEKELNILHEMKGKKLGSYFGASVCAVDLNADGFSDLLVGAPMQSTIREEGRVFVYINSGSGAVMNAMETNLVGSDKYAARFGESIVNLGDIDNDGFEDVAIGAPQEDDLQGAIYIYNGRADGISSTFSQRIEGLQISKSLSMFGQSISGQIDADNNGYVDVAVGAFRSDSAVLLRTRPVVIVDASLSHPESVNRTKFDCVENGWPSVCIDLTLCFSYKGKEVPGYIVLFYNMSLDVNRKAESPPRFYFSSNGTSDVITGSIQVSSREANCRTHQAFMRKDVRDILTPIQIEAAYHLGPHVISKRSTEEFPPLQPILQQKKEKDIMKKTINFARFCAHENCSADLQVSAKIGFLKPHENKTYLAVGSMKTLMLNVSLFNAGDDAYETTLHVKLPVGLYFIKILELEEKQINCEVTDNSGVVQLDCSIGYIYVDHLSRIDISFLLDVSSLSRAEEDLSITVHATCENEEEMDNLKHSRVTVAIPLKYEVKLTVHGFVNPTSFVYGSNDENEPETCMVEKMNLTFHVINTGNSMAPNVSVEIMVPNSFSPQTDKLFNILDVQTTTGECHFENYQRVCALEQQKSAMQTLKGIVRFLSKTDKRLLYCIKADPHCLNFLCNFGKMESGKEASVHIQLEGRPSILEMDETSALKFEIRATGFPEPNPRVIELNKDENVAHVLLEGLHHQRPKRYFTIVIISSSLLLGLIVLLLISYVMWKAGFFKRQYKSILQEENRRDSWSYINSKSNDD
# LAP4-GFP MLPCN – alters LAP4-GFP fluorescence in TOR pathway yeast screen. GFP response vs DMSO, % at 10 µM. S. cerevisiae LAP4-GFP multiplex, flow cytometry GFP, 3 h; median GFP as percent of DMSO wells. AID 2023. 320,000 tested, 0.34% active;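 active = GFP response vs DMSO above a set limit, about the screen mean plus 3 SD, cut at about 150% in these data; inconclusive = under 70 cell events counted for the yeast strain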
# AGP1-GFP MLPCN – alters AGP1-GFP fluorescence in TOR pathway yeast screen; S. cerevisiae AGP1-GFP multiplex flow cytometry, 3 h; GFP as percent of DMSO wells; GFP response vs DMSO, % at 10 µM; AID 2066; 320,000 tested, 0.02% active;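 active = GFP response relative to DMSO above a set limit, near screen average plus 3 SD, cut at about 150% in these data; inconclusive = fewer than 70 cells counted for the yeast strain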;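 note: median GFP channel fluorescence of the gated AGP1 strain per well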
# RPL19A-GFP yeast – yeast TOR pathway RPL19A-GFP modulation; percent response vs DMSO, % at 10 µM; 330,000 tested, 0.3% active; AID 2025; S. cerevisiae RPL19A-GFP strain, flow cytometry, 3 h; stronger effect = lower value;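 active = percent response vs DMSO below 50%; inconclusive = fewer than 70 events counted for the yeast strain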;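 note: median channel GFP fluorescence of the barcoded RPL19A-GFP strain; ratio of sample median GFP to plate DMSO average so 100% = DMSO; lower means less RPL19A-GFP as with rapamycin TOR inhibition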
# VLA-4 allo CP – confirmation of allosteric modulators of human VLA-4 integrin | shares compounds with VLA-4 inh | U937 cells, HUTS-21 LIBS mAb binding, flow cytometry; LDV ligand present at threefold Kd | inhibition, % at 6.7 µM | 1,300 tested, 2% active; in the data active = inhibition above about 40%;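 note: 0% = ligand without compound and 100% = no ligand background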
# The depositor's hits bear a star; ? = inconclusive; nt = not tested or not shown; ! = not active in a repeat; [ ] = remark or other dose. Rows were chosen to be rich in hits. Some 1.1% of all compounds tested hit in one or more screens of this group.
SMILES,MEP2-GFP yeast,CIT2 TOR yeast,VLA-4 inh,LAP4-GFP MLPCN,AGP1-GFP MLPCN,RPL19A-GFP yeast,VLA-4 allo CP
CC(=O)NN1C(=O)/C(=C2/Sc3ccccc3N2C)SC1=S,109,108,42,96,109,108,13
COc1ccc(CNC(=O)Cn2c(=O)oc3ccccc32)cc1OC,99,104,97*,105,111,95,-11
Cc1cccn2c(=O)c(/C=C(\C#N)C(=O)NC3CCS(=O)(=O)C3)c(N3CCC(C)CC3)nc12 (stereo not drawn),105,104,1,101,111,104,nt
Cc1ccc(NC(=O)C(C)c2ccc(-c3ccccc3)c(F)c2)cc1 (stereo not drawn),104,99,88*,99,103,101,-1
Cc1ccc(NC(=O)O/N=C/c2ccc(N(C)C)cc2)cc1,91,99,0,79,76,96,nt
CC(C)c1ccc(NC(=O)C(c2ccccc2)N2CC(=O)Nc3ccccc32)cc1 (stereo not drawn),104,99,72*,96,102,100,3
COc1ccc(Cl)cc1S(=O)(=O)N1CCC(C(=O)N2CCOCC2)CC1,105,104,8,96,101,103,nt
COc1nc(Cl)cn(-c2ccc(C)cc2)c1=O,95,101,-16,92,102,103,nt
CC(=O)Oc1ccc(NC(=O)Cc2ccccc2)c(C(=O)O)c1,105,101,52*,89,95,102,-2
CCNc1nc(NCC)nc(-n2nc(C)cc2C)n1,103,102,15,101,101,92,0
CN(C(=O)COC(=O)c1ccc2c(c1)OCO2)C1CCS(=O)(=O)C1 (stereo not drawn),112,117,93*,94,99,91,0
Cc1ccc(NC(=O)C(C)OC(=O)CCN=C2NS(=O)(=O)c3ccccc32)cc1 (stereo not drawn),103,104,-5,97,106,102,nt
O=C(NNc1ccccc1[N+](=O)[O-])Nc1ccc(Cl)c(Cl)c1,90,95,10,86,96,98,nt
COc1ccc(CCNc2nc(C)nc3c2nnn3Cc2ccccc2)cc1,105,106,0,92,100,103,nt
CCOc1cccc(-c2c(C(=O)N/N=C/c3ccc(Br)cc3)nnn2-c2nonc2N)c1,99,92,17,104,106,93,nt
O=C(CCNS(=O)(=O)c1ccc(Br)cc1)NCCCSc1ccccc1,106,92,19,114,108,106,nt
COC(=O)c1ccc(-n2c(C)cc(C(=O)CSc3ccc(NC(C)=O)cc3)c2C)cc1,89,83,40,103,113,94,-4
COc1ccc(C(=O)C2CCCN(C(=O)c3cccnc3OC)C2)cc1F (stereo not drawn),96,97,24,92,101,93,nt
COCCNc1ccnc2c(Cl)cccc12,102,107,4,94,106,111,nt
Cc1ccc(C(=O)c2c3ccccc3[n+]([O-])n2CCC(N)=O)cc1,94,74,18,107,84,100,nt
Clc1ccc(CSc2nncn2-c2ccccn2)cc1,107,93,60*,100,99,95,2
CC[C@@H]1C=C(C(=O)O)[C@H](c2ccc(OC)c(OC)c2)N1S(=O)(=O)c1ccc(C)cc1,97,93,28,101,98,96,1
CN1C(=O)Cc2cc(S(=O)(=O)Nc3ccc(N4CCOCC4)cc3)ccc21,101,105,11,102,103,100,4
Cc1ccccc1-c1nc2cc(Cl)ccc2c(=O)o1,105,102,40,106,98,100,-15
COc1ccc(C(=O)NCc2cccnc2)cc1C(=O)NCc1cccnc1,101,81,56*,105,86,103,-1
SMILES,MEP2-GFP yeast,CIT2 TOR yeast,VLA-4 inh,LAP4-GFP MLPCN,AGP1-GFP MLPCN,RPL19A-GFP yeast,VLA-4 allo CP
COc1ccc(NC(=O)N(C)C[C@H]2Oc3ccc(NC(=O)CCN4CCOCC4)cc3C(=O)N([C@@H](C)CO)C[C@H]2C)cc1,100,101,7,125,106,101,nt
COc1cc2c(cc1NC(=O)c1ccc(C(C)(C)C)cc1)CCCC2,109,87,82*,117,102,98,15
O=C(NCCCNc1ccc(C(F)(F)F)cc1[N+](=O)[O-])c1cc(F)c(F)cc1Cl,106,106,94*,107,105,105,12
O=C(OCC(=O)N1CCN(C(=O)c2ccco2)CC1)c1ccccc1C(=O)c1ccccc1,92,97,-1,89,95,90,nt
Cc1ccc(NS(=O)(=O)c2ccc(-c3cnc(C4CC4)o3)cc2)c(C)c1,100,102,55*,118,100,102,47*
Cc1ccccc1N=C1NC(=O)CS1,101,97,12,99,104,101,nt
COc1ccc(OC)c(N(CC(=O)Nc2cccnc2)S(=O)(=O)c2ccccc2)c1,104,99,63*,102,102,104,0
CCOC(=O)N1CCN(C(=O)c2ccc(Cl)c(NC(=O)c3cccs3)c2)CC1,111,104,-17,105,111,102,nt
COc1ccccc1-c1nc2ccc(Cl)cc2c(=O)n1O,98,104,42,96,111,104,-5
CN(CC(=O)O)S(=O)(=O)c1ccc(F)cc1,106,101,8,97,107,103,nt
COC(=O)c1c(NC(=O)C2CCCCC2)sc2c1CC(C)(C)NC2(C)C,99,100,-24,99,101,98,nt
CCC(=O)c1cn(CC(=O)Nc2ccc(OC)cc2)c2ccccc12,99,100,57*,109,107,100,8
O=C(CSc1nnc(Cc2cc(=O)[nH]c(=O)[nH]2)n1-c1ccccc1)N1CCCCC1,97,96,4,99,98,95,4
CC(C)NC(=O)Cn1cc(C(=O)C(=O)N2CCOCC2)c2ccccc21,116,nt,4,83,96,105,7
CCCCc1ccc(-n2c(Cc3cccs3)n[nH]c2=S)cc1,102,101,55*,88,93,103,4
CC(=O)c1cccc(NC(=O)C(C)OC(=O)c2ccc(Br)o2)c1 (stereo not drawn),105,100,0,95,96,99,nt
COc1ccc(N2CCN(C(=O)COC(=O)CCc3ccccc3OC)CC2)cc1,101,104,8,104,98,98,nt
CCOC(=O)Nc1ccc(N2CCOCC2)c(S(=O)(=O)Nc2ccc(Cl)cc2)c1,102,108,2,95,104,101,nt
COc1ccc(OCC(=O)NNC(=S)NC(=O)c2ccc(Br)o2)cc1,115,103,5,112,101,107,nt
